CHT allo act – CHT positive allosteric modulators, primary screen, cell-based, membrane potential dye, choline EC20. CHT-expressing cells; stronger effect = higher value; LV-AA mutant CHT in HEK293 cells. B-score at 10 µM. hit rate 0.49% among 310,000. AID 488977, 2010;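 active = initial fluorescence not abnormally high and integrated response B-score, plate-corrected, over 3 SD above library mean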
TMEM16A inh – TMEM16A chloride channel inhibitors, primary screen, cell-based, HTS; Anoctamin-1 (Mus musculus), Q8BHY3; HEK293 TMEM16A/YFP iodide influx fluorescence, ionomycin; normalized B-score (activity score, 25-100; higher = stronger inhibition) at 10 µM; hit rate 1.2% among 310,000; AID 588511, 2011;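 active = ratio plate-corrected score three or more library SD toward inhibition, starting fluorescence score within five deviations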;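 note: score derived from kinetic fluorescence span divided by baseline fluorescence per well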
TMEM16A act – TMEM16A chloride channel activators or potentiators, primary screen, cell-based, HTS. HEK293 TMEM16A/YFP-H148Q/I152L, iodide quench fluorescence; stronger effect = lower value. B-score at 10 µM. hit rate 0.3% among 340,000. AID 623877, 2012;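 active = fluorescence-ratio B-score plate-corrected deviation score at least 3 library SD below zero, with starting fluorescence score within 5 deviations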;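 note: channel opened by trigger with iodide after compound preincubation; score built on the fluorescence ratio of max minus min over baseline; more negative score means more quench and so TMEM16A activation or potentiation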
CHT block – inhibitors of human choline transporter CHT; AID 488975, 2010; hit rate 0.86% among 310,000; B-score at 10 µM; CHT-expressing cells, membrane potential dye, choline response; stronger effect = lower value;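 active = B-score over 3 SD under the library average, and starting fluorescence ratio not unusually high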;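 note: choline stimulus applied at its EC90 after an EC20 pre-addition; B-score computed on integrated fluorescence ratio after choline addition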
TMEM16A reconf – TMEM16A chloride channel inhibitors, confirmation, cell-based, re-confirmation; shares compounds with TMEM16A inh; HEK293 TMEM16A/YFP-H148Q, iodide quench fluorescence; ionomycin added to raise cell calcium; inhibition, % at 10 µM; hit rate 39% among 2,300; AID 652189, 2013;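 active = mean duplicate percent inhibition, scaled so buffer wells are 0 and the reference blocker 100, over three buffer SD above buffer mean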
TMEM16A Ca cntr – calcium mobilization in TMEM16A/YFP HEK293 cells, confirmation, counter-screen for TMEM16A inhibitor project. shares compounds with TMEM16A inh. hit rate 2% among 2,300. calcium response (% of ionomycin), % at 10 µM. Fluo4 calcium mobilization;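 active = duplicate-averaged calcium signal over 20% of the ionomycin maximum, relative to buffer baseline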;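 note: each well's signal is peak minus trough fluorescence divided by its pre-addition baseline; 0% = buffer wells and 100% = ionomycin wells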
Parental YFP cnt – iodide YFP quench changes in parental YFP-HEK293, counter-screen for TMEM16A inhibitor project, cell-based; shares compounds with TMEM16A inh; ionomycin; YFP ratio F(max-min)/F0 at 10 µM; 2,300 tested, under 10 active; AID 652233, 2013;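 active = yellow fluorescent protein signal ratio exceeding the buffer control mean by over 5 SD of those controls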;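 note: ratio is mean of duplicate wells from kinetic YFP trace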
ClC-1 rat inh – ClC-1 chloride channel inhibition, selectivity assay for TMEM16A inhibitor project, cell-based, voltage-dependent ClC-1. ratio percent, % at 10 µM. 2,300 tested, under 10 active. shares compounds with TMEM16A inh. CHO ClC-1-YFP, iodide influx fluorescence quench; iodide control reads 0, buffer control 100;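 active = duplicate-mean ratio percent above the mean of iodide-only control wells, which defines zero, plus 5 of their SD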;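 note: higher percent means stronger block of ClC-1 iodide influx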
Target sequence (P35524 whole entry, looked up): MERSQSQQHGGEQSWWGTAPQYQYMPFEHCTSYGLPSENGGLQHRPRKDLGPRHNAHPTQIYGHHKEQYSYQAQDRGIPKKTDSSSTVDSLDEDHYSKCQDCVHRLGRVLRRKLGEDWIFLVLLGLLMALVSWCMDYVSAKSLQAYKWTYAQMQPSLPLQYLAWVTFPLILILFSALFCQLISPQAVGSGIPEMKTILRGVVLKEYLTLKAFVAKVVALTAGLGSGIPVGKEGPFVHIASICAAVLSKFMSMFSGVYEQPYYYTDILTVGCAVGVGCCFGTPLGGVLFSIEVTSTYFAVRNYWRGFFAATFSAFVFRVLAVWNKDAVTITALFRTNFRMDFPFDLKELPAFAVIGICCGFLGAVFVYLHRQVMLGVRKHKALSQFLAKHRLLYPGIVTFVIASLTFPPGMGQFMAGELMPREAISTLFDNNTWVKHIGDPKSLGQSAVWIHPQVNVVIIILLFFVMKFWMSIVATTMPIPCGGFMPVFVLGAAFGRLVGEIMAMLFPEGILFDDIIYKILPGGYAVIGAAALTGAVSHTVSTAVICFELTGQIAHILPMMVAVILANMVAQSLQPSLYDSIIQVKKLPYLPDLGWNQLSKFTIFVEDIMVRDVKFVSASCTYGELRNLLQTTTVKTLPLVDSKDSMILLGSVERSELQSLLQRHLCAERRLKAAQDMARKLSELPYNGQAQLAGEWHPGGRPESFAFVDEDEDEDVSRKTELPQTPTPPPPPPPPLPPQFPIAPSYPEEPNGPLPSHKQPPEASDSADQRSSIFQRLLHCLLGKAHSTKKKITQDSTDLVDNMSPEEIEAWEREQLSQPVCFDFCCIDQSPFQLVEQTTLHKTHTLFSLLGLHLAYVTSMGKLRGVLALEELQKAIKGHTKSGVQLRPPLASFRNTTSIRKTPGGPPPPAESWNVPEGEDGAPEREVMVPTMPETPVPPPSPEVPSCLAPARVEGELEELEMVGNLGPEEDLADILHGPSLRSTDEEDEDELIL
Active calls of the source: *; i = inactive; · = not tested or not shown. Rows were chosen to be rich in hits. Some 2.4% of all compounds tested hit in one or more screens of this group.

SMILES	CHT allo act	TMEM16A inh	TMEM16A act	CHT block	TMEM16A reconf	TMEM16A Ca cntr	Parental YFP cnt	ClC-1 rat inh
O=C(Nc1ccncc1)c1ccc(Cl)c(S(=O)(=O)N2CCc3ccccc32)c1	i	25*	i	i	31.5%*	i	-1.12	-30.5
N#CC1(Nc2cccc(Br)c2)C(=O)Nc2ccccc21 (stereo unspecified)	i	100*	i	i	63.5%*	i	-0.897	-13.0
O=C(Cc1cccc(C(F)(F)F)c1)NCc1ccc(Cl)cc1Cl	i	i	i	i	·	·	·	·
CCn1cnc2scc(-c3ccccc3)c2c1=O	i	100*	i	i	i	i	-1.13	-11.5
O=C(Nc1nc(-c2cc(Cl)sc2Cl)cs1)c1ccc(Br)s1	i	25*	i	i	i	i	-1.03	-11.0
CCOC(=O)c1nnn(-c2nonc2-n2cccc2)c1CN1CCCCC1	i	100*	-6.9*	i	i	i	-1.06	-13.5
c1cc(CN2CCCCC2)cc(OCCCNc2nc3ccccc3s2)c1	i	i	i	i	·	·	·	·
COc1cc(OC)c2ccc(=O)oc2c1C(CC(=O)N1CCOCC1)c1ccc2c(c1)OCO2 (stereo unspecified)	i	i	i	i	·	·	·	·
Cc1cc(C(=O)OCC(=O)Nc2cccc(S(N)(=O)=O)c2)c(C)o1	·	·	i	·	·	·	·	·
Cc1ccc(C)c(N2CCN(S(=O)(=O)c3csc(C(N)=O)c3)CC2)c1	i	25*	i	i	i	i	-0.884	0.5
CCOC(=O)Cn1nnc(-c2ccccc2)n1	i	i	i	i	·	·	·	·
Cc1[nH]nc2c1C(CCc1ccccc1)C(C#N)=C(N)O2 (stereo unspecified)	i	i	i	i	·	·	·	·
COc1c(/C=C2\SC(=Nc3ccccc3Cl)NC2=O)cccc1[N+](=O)[O-]	i	i	i	i	·	·	·	·
CC(=O)Nc1ccc2c(c1)C(N1CC3CCC(CC3)C1)c1ccccc1-2 (stereo unspecified)	·	·	i	·	·	·	·	·
Cc1ccc(NS(=O)(=O)c2ccc(C(=O)N3CC(C)CC(C)C3)cc2)cc1 (stereo unspecified)	10.4*	100*	-17.3*	i	79.5%*	40.0%*	-1.06	-7.0
C=CCN(CC(=O)NC1CC1)S(=O)(=O)c1cccc(C(F)(F)F)c1	·	·	i	·	·	·	·	·
COC(=O)c1cc(S(=O)(=O)NC2CCCCC2)cn1C	i	i	i	i	·	·	·	·
NNc1cc(C(=O)O)ccc1Cl	i	i	i	i	·	·	·	·
Cc1onc(-c2ccccc2Cl)c1C(=O)Nc1cccc(-c2cn3cccnc3n2)c1	i	25*	i	i	i	i	-0.949	-7.5
COc1ccc(C(=O)NNC(=O)CSc2nnc(-c3ccc(O)cc3)n2C)cc1	i	i	i	i	·	·	·	·
CC(C)c1cc(C(=O)N2CCCC(CCC(=O)NCc3ccccc3F)C2)n(C)n1 (stereo unspecified)	i	100*	i	i	i	i	-1.08	-16.0
CSc1nc2ncc3c(n2n1)CC1c2ccccc2CCN1C3=O (stereo unspecified)	i	i	i	i	·	·	·	·
Cc1cccc(N2CCN(C(=O)CNC(=O)Cc3ccccc3)CC2)c1C	·	·	i	·	·	·	·	·
CC(C)C(=O)N=C1SC2CS(=O)(=O)CC2N1Cc1ccccc1 (stereo unspecified)	i	i	i	i	·	·	·	·
O=[N+]([O-])c1ccc(S(=O)(=O)NNC(=S)NCCc2ccccc2)cc1	i	i	i	i	·	·	·	·
SMILES	CHT allo act	TMEM16A inh	TMEM16A act	CHT block	TMEM16A reconf	TMEM16A Ca cntr	Parental YFP cnt	ClC-1 rat inh
O=C(CN(Cc1ccco1)C(=O)c1cc(=O)[nH]c2ccccc12)Nc1ccccc1Br	i	100*	i	i	i	i	-1.08	-2.5
CCOC(=O)N1CCN(c2c(NCC3CCN(Cc4cccc(C)c4)CC3)c(=O)c2=O)CC1	i	i	i	i	·	·	·	·
O=C(Nc1nc(-c2ccc(F)c(F)c2)cs1)c1ccc(OCC2CCCO2)cc1 (stereo unspecified)	i	25*	i	i	i	i	-1.17	-7.0
N#Cc1nc(-c2ccc(F)cc2)oc1NCCN1CCOCC1	i	i	i	i	·	·	·	·
Cc1cccc(-c2nnc(NC(=O)c3ccc(N4C(=O)CCC4=O)cc3)s2)c1	i	i	i	i	i	i	-0.864	-10.0
Cc1ccc(C(=O)Nc2ccc(C)c(S(=O)(=O)Nc3ccccc3Cl)c2)s1	i	100*	i	i	i	i	-0.224	18.5
CCN(C(=O)COc1ccc(C(C)=O)cc1)c1cccc2ccccc12	·	·	i	·	·	·	·	·
CCOC(=O)c1cnc2ccc(Cl)cc2c1N1CCN(C)CC1	i	i	i	i	·	·	·	·
Cc1ccnc(Nc2nc(-c3ccc(O)c(O)c3)cs2)c1	i	25*	i	i	i	i	-0.94	-4.0
COc1ccc(N(C)C(=O)Cn2c(=O)oc3ccccc32)c(OC)c1	i	i	i	i	·	·	·	·
CCCCCOC(=O)C1C(c2ccccc2)C(C(=O)O)C1c1ccccc1 (stereo unspecified)	i	25*	i	i	i	i	-1.32	-5.0
CCOC(=O)c1nn(-c2ccc(Cl)cc2C)ccc1=O	i	i	i	i	·	·	·	·
Cc1ccc(NS(=O)(=O)c2c(C(=O)N3CCCCCC3)c(C)n(C)c2C)cc1C	i	i	i	i	·	·	·	·
CSc1nc2ccc(NS(=O)(=O)c3cccc(Cl)c3Cl)cc2s1	i	100*	i	i	62.0%*	i	-0.921	-15.5
COc1ccc2cc(N3CCCC3=O)ccc2c1	·	·	i	·	·	·	·	·
COC(=O)Cc1ccc(NC(=S)Nc2ccc(N3CCOCC3)cc2)cc1	i	25*	i	i	i	i	-0.955	-10.5
O=S(=O)(/N=C(/c1ccccc1)N1CCOCC1)c1ccc(Br)cc1	i	i	i	i	·	·	·	·
Cn1c(CNc2nc3ccccc3n2CCN2CCCCC2)nc2ccccc21	i	25*	i	i	i	i	-0.848	-2.5
